Screening results (PubChem)
VP16 counter = Gal4-VP16 reporter inhibition counter-screen; Drosophila S2 Gal4-VP16 UAS-luciferase, luminescence, 20 h; Potency, µM (highest dose often 53.6 µM), for the others: top-dose activity, negative = inhibition, most hits filed as inhibitors; 3.5% of 310,000 active;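 further: Gal4-VP16 expression switched on by copper sulfate through the metallothionein promoter; nearly all actives have a fitted effect of over 50% in size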
KinaseGlo FLuc = Kinase-Glo luciferase inhibition (counter-screen) | 0.28% of 200,000 active | Q27757 | Potency, µM (top dose mostly 38.3 µM), without a hit: at the highest dose activity change, negative = inhibition, hits mostly inhibitors | Kinase-Glo luciferase, ATP luminescence, 8 min | AID 1379; further: nearly all actives have a fitted effect of over 60% in size
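Recombinant Kinase-Glo luciferase, 10 uM ATP (linear range), luciferin; imidazole pH 7.2 / KCl / MgCl2 / Tween / BSA buffer; 8 min RT; luminescence.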
RORgamma inh = inhibitors of mouse ROR gamma transcriptional activity. P51450. Drosophila S2 Gal4-RORgamma UAS-luciferase reporter, 20 h. Potency, µM (titrated, usually from 53.6 µM), for the others: at the top dose activity change, negative = inhibition, actives largely listed as inhibitors. 5.4% of 310,000 active; further: nearly all actives have a fitted effect of over 60% in size
Target sequence (P51450 whole entry, looked up, the tested form may be a part): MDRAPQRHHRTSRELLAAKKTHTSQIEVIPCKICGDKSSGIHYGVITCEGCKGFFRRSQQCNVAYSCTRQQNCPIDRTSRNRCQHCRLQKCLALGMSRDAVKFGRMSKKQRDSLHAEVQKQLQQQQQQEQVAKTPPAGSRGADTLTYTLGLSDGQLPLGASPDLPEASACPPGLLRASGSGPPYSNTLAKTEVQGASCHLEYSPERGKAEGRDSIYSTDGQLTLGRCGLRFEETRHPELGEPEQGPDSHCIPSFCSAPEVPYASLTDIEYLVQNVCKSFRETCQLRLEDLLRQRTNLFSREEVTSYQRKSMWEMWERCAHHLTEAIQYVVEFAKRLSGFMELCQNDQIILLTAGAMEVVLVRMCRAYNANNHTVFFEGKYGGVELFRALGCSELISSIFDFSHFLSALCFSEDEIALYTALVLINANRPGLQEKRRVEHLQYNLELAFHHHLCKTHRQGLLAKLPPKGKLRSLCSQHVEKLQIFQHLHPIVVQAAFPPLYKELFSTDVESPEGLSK
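A Gal4/UAS one-hybrid system in insect cells: metallothionein-promoter Gal4–ROR gamma fusion plus Photinus luciferase reporter. Copper sulfate 700 uM final, 20 hr ambient incubation, luminescent detection after 10 min with reagent.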
Numbers without * were called inactive; ? = inconclusive; . = no result shown; [ ] = dose if it differs, or a comment. Rows were chosen to be rich in hits. Some 6.4% of all compounds tested hit in one or more screens of this group. The call rests on the fitted dose curve; in most records, active means well fitted curve in the direction sought with a large enough effect; inconclusive means small, poorly fitted or top-dose-only effect, or another doubt; inactive means no such curve, though single readings can be large; an effect the other way counts as inactive or inconclusive. On the % scale 0 is the no-effect control and ±100 the full control effect; potency means the concentration at half of the fitted maximal effect.

SMILES | VP16 counter | KinaseGlo FLuc | RORgamma inh
CCN(CC)c1ccc(/C=N/NC(=O)c2nnn(-c3nonc3N)c2C(C)C)c(O)c1 | 5µM* | . | 3.5µM*
COC(=O)c1cc(NC(=S)NCc2ccc(Cl)cc2)cc(C(=O)OC)c1 | ? | 3% | ?
CO[C@H]1COC(=O)[C@@H](C)COC(=O)[C@H](C)NC(=O)C/C=C\[C@H]1C | -8%[10 µM] | . | -18%[10 µM]
CCOc1ccccc1NC(=S)Nc1ccccc1F | ? | 5% | 11µM*
Cc1ccc(C)c(S(=O)(=O)NCCCc2ccccc2)c1 | -20% | . | 19%
CCC(Cc1ccccc1)NS(=O)(=O)c1ccc2c(c1)NC(=O)CO2 (centres undefined) | 13% | . | 16%
C=C(C)CNC(=S)NNC(=O)CCn1c2cc(Cl)ccc2c2ccc(Cl)cc21 | 8.9µM* | -1% | 5µM*
CC(=O)Nc1ccc(S(=O)(=O)NC2CC2)cc1 | 1% | . | 3%
Cc1[nH]n(-c2ccccc2)c(=O)c1/C=N/N1C(=O)c2ccc3c4c(ccc(c24)C1=O)CC3 | ? | 1% | 10µM*
COCCn1c(=O)c(-c2ccc(Cl)cc2)nc2cnc(OC)nc21 | 4% | 1% | 6%
CCCc1sc(N/N=C/c2ccccn2)nc1-c1ccc(F)cc1 | 0.32µM* | -3% | 0.28µM*
Cc1cc(OC(=O)c2cccc(F)c2)c([N+](=O)[O-])c(=O)[nH]1 | -9% | . | -7%
Clc1ccc(-c2cn3nc4c(nc3n2)CCCC4)cc1 | 1% | ? | ?
Cc1cc(OCCCn2ccnc2)ccc1C(C)C | ? | 0% | -35%
CC(C)(C)C(=O)NC(=S)N1CCOCC1 | -11% | -1% | -24%
COCCNC(=O)/C(C#N)=C/c1ccc(O)c([N+](=O)[O-])c1 | -20% | ? | 2%
COc1cc(CO)cc(Br)c1OCC(=O)Nc1cccc2ccccc12 | -10% | -1% | 9%
Cc1ccc(C)c(-c2cc(C(=O)Nc3nccs3)c3ccccc3n2)c1 | ? | 0% | 13µM*
CSc1cnn(Cc2ccccc2)c(=O)c1SCc1ccccc1 | 2.5µM* | 4% | 0.56µM*
CCOC(=O)c1sc(N/N=C/c2cccc(C)c2)nc1C | ? | 0% | 7.9µM*
Cc1cccc(-c2n[nH]c(=S)n2-c2ccccc2)c1[N+](=O)[O-] | ? | 0% | 13µM*
CCc1ccc(C2=NN(CCC(=O)NC(C)CCc3ccccc3)C(=O)CC2)cc1 (centres undefined) | -3% | -2% | ?
CCOc1cc(S(=O)(=O)NCc2ccccn2)ccc1Cl | -5% | 1% | -39%
Cc1cc(-c2csc(NC(=O)c3ccc(S(=O)(=O)N(C)C)cc3)n2)c(C)n1-c1ccccc1 | 0% | 0% | -26%
O=C(/C=C/c1ccccc1)c1cccs1 | -5% | -16% | 22µM*
SMILES | VP16 counter | KinaseGlo FLuc | RORgamma inh
COc1ccc(NC(=O)CCS(=O)(=O)c2ccc3c(c2)oc(=O)n3C)cc1 | 4% | . | 1%
N[C@@H](Cc1cc(-c2ccc(Cl)cc2Cl)cc(CP(=O)(O)O)c1O)C(=O)O | 2% | 3% | -13%
O=C(/C=C/Nc1ccc(Br)cc1F)c1ccccc1 | 5.6µM* | 10µM* | 4µM*
O=C(NCc1ccco1)c1cc(C(=O)C2CCCCC2)c[nH]1 | 14% | 5% | 11%
CN1CCN(C(=S)NC(=O)/C=C/c2cccc3ccccc23)CC1 | 3.2µM* | 1% | 1µM*
CNc1ncncc1-c1ccccc1C(F)(F)F | -2% | . | -10%
CC(C)(C)c1ccc(-n2ncc3c2CCCC3NC(=O)C2(C(N)=O)CC2)cc1 (centres undefined) | 2.5µM* | . | ?
COC(=O)CNC(c1ccccc1)c1cc(Br)ccc1NS(=O)(=O)c1ccc(C)cc1 (centres undefined) | -22% | 3% | ?
CCOc1ccc(CNc2nc3ccccc3n2CCN2CCOCC2)cc1 | -6% | 0% | -12%
Cc1cccc(NC(=S)NC(=O)c2cccs2)n1 | ? | -5% | 3.5µM*
O=C(Nc1nnc(-c2ccccn2)o1)c1cccc(Br)c1 | 0.89µM* | . | 0.5µM*
C=CCSC1=N/C(=C\c2cc(OCC)c(OC(C)=O)c([N+](=O)[O-])c2)C(=O)S1 | ? | ? | -3%
CC(C)Oc1ccccc1/C=N/NC(=O)C1CCCC1 | -10% | . | 33%
Oc1ccc(F)cc1-c1cc(-c2ccc3c(c2)OCCO3)n[nH]1 | ? | -5% | ?
COc1cccc(C(=O)N/N=C/C(Br)=C/c2ccccc2)c1 | ? | -11% | ?
